Laboratory results published in PMC11062922 (Nature Chemical Biology, 2023).
Like-named read-outs stand apart in the source and are kept apart here.

Tests used:
ADCK3 = system: ADCK3; parameters: species or system human, MV4-11 + K-562 + COLO205 + SK-N-BE2 + OVCAR-8; conditions: read-out: apparent Kd, n = 1
ERCC2 = system: ERCC2; parameters: species or system human, MV4-11 + K-562 + COLO205 + SK-N-BE2 + OVCAR-8; conditions: read-out: apparent Kd; compound concentrations:100 nM and 1000 nM (sheet 'Samples'); n = 1
MAP4K5 = system: MAP4K5; parameters: species or system human, MV4-11 + K-562 + COLO205 + SK-N-BE2 + OVCAR-8; conditions: read-out: apparent Kd; compound concentrations:100 nM and 1000 nM (sheet 'Samples'); n = 1
AKT3 = system: AKT3; parameters: species or system human, MV4-11 + K-562 + COLO205 + SK-N-BE2 + OVCAR-8; conditions: read-out: apparent Kd; compound concentrations: 100 nM and 1000 nM (sheet 'Samples'), CATDS: 0.185918724063731; n = 1
MAP2K5 = system: MAP2K5; parameters: species or system human, MV4-11 + K-562 + COLO205 + SK-N-BE2 + OVCAR-8; conditions: read-out: apparent Kd; compound concentrations: 100 nM and 1000 nM (sheet 'Samples'), CATDS: 0.16534591084459199; n = 1
NQO1 = system: NQO1; parameters: species or system human, MV4-11 + K-562 + COLO205 + SK-N-BE2 + OVCAR-8; conditions: read-out: apparent Kd; compound concentrations: 100 nM and 1000 nM (sheet 'Samples'), CATDS: 0.18486916507509299; n = 1
TNK1 = system: TNK1; parameters: species or system human, MV4-11 + K-562 + COLO205 + SK-N-BE2 + OVCAR-8; conditions: read-out: apparent Kd; compound concentrations: 100 nM and 1000 nM (sheet 'Samples'), CATDS: 0.23807616191270001; n = 1
ADCK1 = system: ADCK1; parameters: species or system human, MV4-11 + K-562 + COLO205 + SK-N-BE2 + OVCAR-8; conditions: read-out: apparent Kd; compound concentrations: 100 nM and 1000 nM (sheet 'Samples'), CATDS: 6.3645310719154996E-2; n = 1
FLT3 = system: FLT3; parameters: species or system human, MV4-11 + K-562 + COLO205 + SK-N-BE2 + OVCAR-8; conditions: read-out: apparent Kd; compound concentrations: 100 nM and 1000 nM (sheet 'Samples'), CATDS: 0.35383441234921298; n = 1
JAK2 = system: JAK2; parameters: species or system human, MV4-11 + K-562 + COLO205 + SK-N-BE2 + OVCAR-8; conditions: read-out: apparent Kd; compound concentrations: 100 nM and 1000 nM (sheet 'Samples'), CATDS: 0.243308820463081; n = 1
LIMK1 = system: LIMK1; parameters: species or system human, MV4-11 + K-562 + COLO205 + SK-N-BE2 + OVCAR-8; conditions: read-out: apparent Kd, compound concentrations: 100 nM and 1000 nM (sheet 'Samples'), n = 1
LYN = system: LYN; parameters: species or system human, MV4-11 + K-562 + COLO205 + SK-N-BE2 + OVCAR-8; conditions: read-out: apparent Kd; compound concentrations: 100 nM and 1000 nM (sheet 'Samples'), CATDS: 6.5965838221970899E-2; n = 1
MAPK14 = system: MAPK14; parameters: species or system human, MV4-11 + K-562 + COLO205 + SK-N-BE2 + OVCAR-8; conditions: read-out: apparent Kd; compound concentrations: 100 nM and 1000 nM (sheet 'Samples'), CATDS: 7.0797769182365994E-2; n = 1
MTOR = system: MTOR; parameters: species or system human, MV4-11 + K-562 + COLO205 + SK-N-BE2 + OVCAR-8; conditions: read-out: apparent Kd; compound concentrations: 100 nM and 1000 nM (sheet 'Samples'), CATDS: 8.3808219559409397E-2; n = 1
PIK3CD = system: PIK3CD; parameters: species or system human, MV4-11 + K-562 + COLO205 + SK-N-BE2 + OVCAR-8; conditions: read-out: apparent Kd; compound concentrations: 100 nM and 1000 nM (sheet 'Samples'), CATDS: 0.184193400818676; n = 1
PRKACG = system: PRKACG; parameters: species or system human, MV4-11 + K-562 + COLO205 + SK-N-BE2 + OVCAR-8; conditions: read-out: apparent Kd; compound concentrations: 100 nM and 1000 nM (sheet 'Samples'), CATDS: 7.8396451474863002E-2; n = 1
PRKDC = system: PRKDC; parameters: species or system human, MV4-11 + K-562 + COLO205 + SK-N-BE2 + OVCAR-8; conditions: read-out: apparent Kd; compound concentrations: 100 nM and 1000 nM (sheet 'Samples'), CATDS: 6.9640678326095301E-2; n = 1
RET = system: RET; parameters: species or system human, MV4-11 + K-562 + COLO205 + SK-N-BE2 + OVCAR-8; conditions: read-out: apparent Kd; compound concentrations: 100 nM and 1000 nM (sheet 'Samples'), CATDS: 7.1676948179133407E-2; n = 1
T10 = system: T1, T10; parameters: species or system human, MV4-11 + K-562 + COLO205 + SK-N-BE2 + OVCAR-8; conditions: read-out: apparent Kd; compound concentrations: 100 nM and 1000 nM (sheet 'Samples'), CATDS: 5.8337212061708103E-2; n = 1
T1 construct: gene NAT10

IRAK3 = system: IRAK3; parameters: species or system human, MV4-11 + K-562 + COLO205 + SK-N-BE2 + OVCAR-8; conditions: read-out: apparent Kd; compound concentrations: 100 nM and 1000 nM (sheet 'Samples'), CATDS: 0.24255292072304399; n = 1
NEK1 = system: NEK1; parameters: species or system human, MV4-11 + K-562 + COLO205 + SK-N-BE2 + OVCAR-8; conditions: read-out: apparent Kd; compound concentrations: 100 nM and 1000 nM (sheet 'Samples'), CATDS: 0.13907038524561799; n = 1
NUAK2 = system: NUAK2; parameters: species or system human, MV4-11 + K-562 + COLO205 + SK-N-BE2 + OVCAR-8; conditions: read-out: apparent Kd; compound concentrations: 100 nM and 1000 nM (sheet 'Samples'), CATDS: 0.15992761786182699; n = 1
Q6ZSR9 = Q6ZSR9 (human, UniProt Q6ZSR9); parameters: species or system MV4-11 + K-562 + COLO205 + SK-N-BE2 + OVCAR-8; conditions: read-out: apparent Kd; compound concentrations: 100 nM and 1000 nM (sheet 'Samples'), CATDS: 0.17489786753405201; n = 1
Chain of Q6ZSR9 (Q6ZSR9 whole entry, looked up): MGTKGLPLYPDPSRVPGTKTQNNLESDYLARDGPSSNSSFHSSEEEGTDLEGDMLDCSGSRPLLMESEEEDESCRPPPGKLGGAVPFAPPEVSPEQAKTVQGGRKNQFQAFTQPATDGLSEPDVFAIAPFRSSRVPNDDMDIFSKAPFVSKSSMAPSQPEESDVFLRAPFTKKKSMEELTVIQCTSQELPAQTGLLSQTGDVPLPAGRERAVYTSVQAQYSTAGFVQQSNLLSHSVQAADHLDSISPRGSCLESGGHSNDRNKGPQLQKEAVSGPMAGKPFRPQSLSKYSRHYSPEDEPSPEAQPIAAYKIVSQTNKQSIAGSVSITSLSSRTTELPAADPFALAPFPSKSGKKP

Compound: Nc1ncc(-c2cccnc2)c2scc(-c3ccc4c(c3)CCN4C(=O)Cc3ccccc3)c12 [GSK683281A]
- potency estimated from few doses (ADCK3; compound concentrations:100 nM and 1000 nM (sheet 'Samples')): 0.76 µM
- potency estimated from few doses (ERCC2): 1.56 µM
- potency estimated from few doses (MAP4K5): 1.56 µM

Compound: COc1cc2nccc(Nc3cccc(Oc4ccccc4)c3)c2cc1OC.Cl [GW284543A]
- potency estimated from few doses (ADCK3; compound concentrations: 100 nM and 1000 nM (sheet 'Samples'), CATDS: 0.252282452250228): 0.949 µM
- potency estimated from few doses (AKT3): 1.71 µM
- potency estimated from few doses (MAP2K5): 2.26 µM
- potency estimated from few doses (NQO1): 1.73 µM
- potency estimated from few doses (TNK1): 1.05 µM

Compound: CN(c1ccc(NC(=O)Nc2cc(C(F)(F)F)ccc2F)cc1)c1ccnc(Nc2ccc(S(N)(=O)=O)cc2)n1 [GW809893X]
- potency estimated from few doses (ADCK1): 1.37 µM
- potency estimated from few doses (FLT3): 0.0361 µM
- potency estimated from few doses (JAK2): 0.065 µM
- potency estimated from few doses (LIMK1; CATDS: 6.0612482504371901E-2): 1.63 µM
- potency estimated from few doses (LYN): 1.21 µM
- potency estimated from few doses (MAPK14): 0.973 µM
- potency estimated from few doses (MTOR): 0.61 µM
- potency estimated from few doses (PIK3CD): 0.107 µM
- potency estimated from few doses (PRKACG): 0.728 µM
- potency estimated from few doses (PRKDC): 1.02 µM
- potency estimated from few doses (RET): 0.938 µM
- potency estimated from few doses (T10): 1.88 µM

Compound: COc1cc(Nc2nccc(N3CCC(NC(=O)Nc4cccc(C(C)=O)c4)C3)n2)cc(OC)c1OC (centres unmarked) [GSK1379753A]
- potency estimated from few doses (ADCK3; compound concentrations: 100 nM and 1000 nM (sheet 'Samples'), CATDS: 0.16868464966378999): 1.38 µM
- potency estimated from few doses (IRAK3): 0.726 µM
- potency estimated from few doses (LIMK1; CATDS: 0.14732071058877899): 1.85 µM
- potency estimated from few doses (NEK1): 2.14 µM
- potency estimated from few doses (NUAK2): 1.54 µM
- potency estimated from few doses (Q6ZSR9): 1.28 µM
